# Source: PubChem BioAssay AID1038 (National Center for Advancing Translational Sciences (NCATS), 2008)
# Inconclusive results are not listed. The source made the active and inactive calls. Calls come from the whole dose curve.
# Assay: Normal 1 Cell Viability Secondary Assay for qHTS Assay for Epigenetic Modulators
# Settings: Normal 1 bronchial epithelial viability, MTS, 4 d
# Excerpt: NIH Molecular Libraries Screening Centers Network [MLSCN] NIH Chemical Genomics Center [NCGC] MLSCN Grant: 1 X01 MH079860-01 Assay Provider: Elisabeth D. Martinez, University of Texas SW Medical Center NCGC Assay Overview: This secondary assay characterizes selected actives identified in the qHTS of the Locus Derepression (LDR) assay (PubChem AID 597). The LDR assay detects the derepression of a GFP reporter that is stably integrated in a region of the genome of murine c127i mammary cells that is presumably silenced. Compounds that cause derepression of the locus to express GFP are identified by enumerating GFP positive cells using a laser-scanning microplate cytometer. […] Normal 1 cell viability was measured using Cell Titer 96 AQueous One (Promega), an assay which detects the ability of metabolically active cells to reduce a tetrazolium salt substrate (MTS), into a soluble formazan product that can be measured by colorimetry.
# NCGC Assay Protocol Summary Normal 1 cells were plated in 96-well flat bottom tissue culture dishes (Corning) and grown overnight at 37 C and 5% CO2, then treated with compounds, incubated 4 days, and assayed for viability using the Cell Titer 96 AQueous One kit (Promega) according to the manufacturer's protocol. Absorbance at 490 nm and 650 nm (reference) was measured by a Spectra Max (Molecular Devices). […]
smiles,measurement,value
CN1CSC(=S)N(C)C1,outcome,inactive
